# Reference: the supplement of paper PMC6897291
# How the values were obtained:
# U-2932 [1] = experiment: growth inhibition by drug alone (1 - RLU/untreated control) (fraction); higher = stronger inhibition; details: 177Lu-lilotomab satetraxetan 0 ug/ml
# Procedure, shortened: (§1)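 With or without 18 h pretreatment by a radiolabelled anti-CD37 antibody conjugate (~600 MBq/mg; 0.5 µg/ml RIVA, 1 µg/ml U-2932), RIVA and U-2932 cells were washed and plated at 3,000 cells/well. Pre-printed compound doses were 10/100 nM for RIVA and 10/1,000 nM for U-2932. Growth inhibition uses RealTime-Glo RLU relative to the untreated no-drug wells. The calculation is 1 − RLU/mean of 48 such wells per plate, with reads daily from day 3 after 1 h at 37°C.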
# RIVA [2] = experiment: as above; details: 177Lu-lilotomab satetraxetan 0 ug/ml
# Procedure, shortened: as §1
# U-2932 [3] = experiment: growth inhibition by drug plus 177Lu-lilotomab satetraxetan (1 - RLU/untreated control) (fraction); higher = stronger inhibition; details: 177Lu-lilotomab satetraxetan 1 ug/ml
# Procedure, shortened: as §1
# RIVA [4] = experiment: as above; details: 177Lu-lilotomab satetraxetan 0.5 ug/ml
# Procedure, shortened: as §1
Compound,"growth inhibition by drug alone (U-2932 [1]; 10 nM, time (day): 3)","growth inhibition by drug alone (U-2932 [1]; 10 nM, time (day): 4)","growth inhibition by drug alone (U-2932 [1]; 10 nM, time (day): 5)","growth inhibition by drug alone (U-2932 [1]; 10 nM, time (day): 6)","growth inhibition by drug alone (U-2932 [1]; 1000 nM, time (day): 3)","growth inhibition by drug alone (U-2932 [1]; 1000 nM, time (day): 4)","growth inhibition by drug alone (U-2932 [1]; 1000 nM, time (day): 5)","growth inhibition by drug alone (U-2932 [1]; 1000 nM, time (day): 6)","growth inhibition by drug alone (RIVA [2]; 10 nM, time (day): 3)","growth inhibition by drug alone (RIVA [2]; 10 nM, time (day): 4)","growth inhibition by drug alone (RIVA [2]; 10 nM, time (day): 5)","growth inhibition by drug alone (RIVA [2]; 10 nM, time (day): 6)","growth inhibition by drug alone (RIVA [2]; 100 nM, time (day): 3)","growth inhibition by drug alone (RIVA [2]; 100 nM, time (day): 4)","growth inhibition by drug alone (RIVA [2]; 100 nM, time (day): 5)","growth inhibition by drug alone (RIVA [2]; 100 nM, time (day): 6)","growth inhibition by drug plus 177Lu-lilotomab satetraxetan (U-2932 [3]; 10 nM, time (day): 3)","growth inhibition by drug plus 177Lu-lilotomab satetraxetan (U-2932 [3]; 10 nM, time (day): 4)","growth inhibition by drug plus 177Lu-lilotomab satetraxetan (U-2932 [3]; 10 nM, time (day): 5)","growth inhibition by drug plus 177Lu-lilotomab satetraxetan (U-2932 [3]; 10 nM, time (day): 6)","growth inhibition by drug plus 177Lu-lilotomab satetraxetan (U-2932 [3]; 1000 nM, time (day): 3)","growth inhibition by drug plus 177Lu-lilotomab satetraxetan (U-2932 [3]; 1000 nM, time (day): 4)","growth inhibition by drug plus 177Lu-lilotomab satetraxetan (U-2932 [3]; 1000 nM, time (day): 5)","growth inhibition by drug plus 177Lu-lilotomab satetraxetan (U-2932 [3]; 1000 nM, time (day): 6)","growth inhibition by drug plus 177Lu-lilotomab satetraxetan (RIVA [4]; 10 nM, time (day): 3)","growth inhibition by drug plus 177Lu-lilotomab satetraxetan (RIVA [4]; 10 nM, time (day): 4)","growth inhibition by drug plus 177Lu-lilotomab satetraxetan (RIVA [4]; 10 nM, time (day): 5)","growth inhibition by drug plus 177Lu-lilotomab satetraxetan (RIVA [4]; 10 nM, time (day): 6)","growth inhibition by drug plus 177Lu-lilotomab satetraxetan (RIVA [4]; 100 nM, time (day): 3)","growth inhibition by drug plus 177Lu-lilotomab satetraxetan (RIVA [4]; 100 nM, time (day): 4)","growth inhibition by drug plus 177Lu-lilotomab satetraxetan (RIVA [4]; 100 nM, time (day): 5)","growth inhibition by drug plus 177Lu-lilotomab satetraxetan (RIVA [4]; 100 nM, time (day): 6)"
CC[C@@H]1C(=O)N(C)c2cnc(Nc3ccc(C(=O)NC4CCN(C)CC4)cc3OC)nc2N1C1CCCC1,0.821,0.844,0.867,0.907,0.953,0.973,0.981,0.984,0.903,0.895,0.9,0.908,0.937,0.955,0.964,0.968,0.814,0.856,0.903,0.941,0.938,0.957,0.97,0.982,0.93,0.959,0.97,0.978,0.918,0.956,0.969,0.976
Cc1ccc(C(=O)N(CCCN)[C@@H](c2nc3cc(Cl)ccc3c(=O)n2Cc2ccccc2)C(C)C)cc1,0.446,0.424,0.379,0.372,0.959,0.968,0.972,0.977,0.202,0.194,0.075,-0.26,0.918,0.931,0.939,0.943,0.393,0.409,0.426,0.465,0.965,0.973,0.98,0.984,0.652,0.647,0.659,0.655,0.94,0.962,0.971,0.979
Cc1ccc(-c2csc3ncnc(SCCC(=O)O)c23)cc1,0.0174,-0.014,-0.0343,-0.0333,-0.00216,-0.0356,-0.0409,0.0278,-0.135,-0.215,-0.266,-0.425,-0.333,-0.33,-0.376,-0.529,-0.0558,-0.00644,0.0127,0.0699,-0.0374,0.018,0.0424,0.16,0.458,0.495,0.522,0.525,0.365,0.436,0.45,0.472
COc1ccc(-c2ccc3c(N4CCOC[C@@H]4C)nc(N4CCOC[C@@H]4C)nc3n2)cc1CO,0.165,0.142,0.0822,0.157,0.896,0.892,0.897,0.909,0.0033,-0.0925,-0.125,-0.292,0.617,0.609,0.575,0.472,0.124,0.14,0.163,0.253,0.899,0.893,0.902,0.923,0.495,0.529,0.545,0.545,0.749,0.763,0.762,0.744
CS(=O)(=O)c1cccc(CNc2nc(Nc3ccc4c(c3)CCC(=O)N4)ncc2C(F)(F)F)c1,0.0502,0.00856,-0.0018,0.0705,-0.0504,-0.0365,-0.0145,0.085,-0.0802,-0.0828,-0.0817,-0.0957,-0.0969,-0.126,-0.181,-0.218,-0.0177,0.0519,0.101,0.199,0.0169,0.0857,0.144,0.314,0.467,0.549,0.572,0.567,0.206,0.328,0.352,0.383
"CC[C@H](CO)Nc1nc(NCc2ccccc2)c2ncn(C(C)C)c2n1 [Roscovitine (Seliciclib, CYC202)]",0.0612,0.034,-0.0433,-0.134,-0.0928,-0.0155,-0.074,-0.195,0.0751,0.0434,0.0188,-0.143,-0.0194,-0.0523,-0.0745,-0.157,0.0443,0.0516,0.0573,0.114,-0.105,0.0161,-0.0091,-0.013,0.429,0.539,0.544,0.554,0.49,0.54,0.55,0.531
COC(=O)Nc1ccc(-c2nc(N3CCOCC3)c3cnn(C4CCN(C(=O)OC)CC4)c3n2)cc1,0.122,0.107,0.0346,-0.00417,0.454,0.381,0.375,0.388,0.0376,0.1,0.0593,-0.105,0.0485,0.0181,0.033,0.00434,0.113,0.147,0.233,0.252,0.395,0.315,0.348,0.433,0.624,0.663,0.677,0.664,0.468,0.537,0.55,0.563
COC(=O)c1ccc2c(C(=Nc3ccc(N(C)C(=O)CN4CCN(C)CC4)cc3)c3ccccc3)c(O)[nH]c2c1 [BIBF1120 (Vargatef)],-0.0536,-0.0365,-0.0213,0.0413,-0.121,-0.0853,-0.113,-0.173,-0.119,-0.148,-0.188,-0.27,-0.285,-0.322,-0.347,-0.414,-0.06,-0.0397,-0.00235,0.146,-0.172,-0.0703,-0.0418,-0.00489,0.292,0.437,0.461,0.479,0.251,0.362,,
